Values without a mark were called inactive. Results filed as inconclusive are left out. Calls of active or inactive are those of the source. Unless noted, calls come from the whole dose curve; as a rule, active = well fitted curve in the direction sought with a large enough effect in the repeat runs; inconclusive = weak or mixed curves; inactive = no such curve, though single readings can be large; an effect the other way counts as inactive or inconclusive.

Experimental findings from PubChem BioAssay (Tox21) are described below.

Experiment [1] is described as follows: qHTS assay for small molecule agonists of the p53 signaling pathway (AID 651631; calls by dose curve; note: nearly all actives have a fitted effect of over 15% in size). A digest of the protocol: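 Quantitative high-throughput format: 4,000 p53RE-bla HCT-116 cells/well, 5 h pre-incubation, 16 h compound exposure at 37 °C, 2 h room-temperature substrate step, fluorescence intensity measured.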
A short description of experiment [2]: qHTS assay for small molecule agonists of the p53 signaling pathway - cell viability (AID 651633; calls by dose curve; note: nearly all actives have a fitted effect of over 30% in size; note: potency is the fitted concentration of half-maximal effect). A digest of the protocol: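 Viability counter-read: CellTiter-Glo luminescence (30 min, room temperature) in the same p53RE-bla plates. These plates had been exposed to compounds for 16 h at 37 C.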
Experiment [3] is described as follows: qHTS assay for small molecules that induce genotoxicity in human embryonic kidney cells expressing luciferase-tagged ATAD5 - cell viability (AID 651634; calls by dose curve; note: nearly all actives have a fitted effect of over 25% in size). A digest of the protocol: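 Live-cell protease activity (CellTiter-Fluor, fluorescence) indicates viability. HEK293T cells with luciferase-tagged ATAD5; 15.5 hr compound treatment at 37C.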
Experiment [4] in a line: qHTS assay for small molecule disruptors of the mitochondrial membrane potential - cell viability (AID 720634; calls by dose curve;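 note: human HepG2 liver cancer cells; nearly all actives have a fitted effect of over 20% in size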). A digest of the protocol:
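Human hepatoma HepG2 cells were treated for 1 hr with test chemicals, then given m-MPI dye and CellTiter-Glo. Cell viability reflects luminescence proportional to cellular ATP.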

Experiment [5] is described as follows: qHTS assay for small molecule disruptors of the mitochondrial membrane potential (AID 720635). Note: potency is the fitted concentration of half-maximal effect. A digest of the protocol: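 Mitochondrial membrane potential tracked with Mito-MPS dye, red aggregates (ex 540/em 590 nm) against green monomers (ex 490/em 535 nm). Compound treatment 1 hr at 37C, dye 30 min in HepG2.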
A short description of experiment [6]: qHTS assay to test for compound auto fluorescence at 590 nm (red) in HepG2 cells (AID 720674). A digest of the protocol: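 Red autofluorescence (Ex/Em 540/590 nm, Rose Bengal sodium equivalents) was measured in HepG2 cells, 2,000 per well in MEM plus 10% FBS, plated overnight at 37 C. Readings were taken 1 hr after adding 23 nL compound or DMSO, at 37 C and 5% CO2.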

Experiment [7] can be described thus: qHTS assay to test for compound auto fluorescence at 535 nm (green) in HepG2 cells (AID 720675).
Experiment [8] in a line: qHTS assay to test for compound auto fluorescence at 460 nm (blue) in HEK293 cells (AID 720678). The procedure, abridged:
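HEK293, 2,000 cells/well, 10% dialyzed FBS; attach 4-5 hr 37C; pin compound or DMSO; o/n 37C/5% CO2; fluorescence 405/460 nm; triamterene-equivalent units.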

Experiment [9] can be described thus: qHTS assay to test for compound auto fluorescence at 590 nm (red) in HEK293 cells (AID 720679). A digest of the protocol: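 Intensity at 540nm excitation and 590nm emission is reported as Rose Bengal sodium-equivalent autofluorescence. Measurements followed overnight exposure (37C, 5% CO2) of HEK293 cells, 2,000 per well, to 23 nL compound.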
Experiment [10] is described as follows: qHTS assay to test for compound auto fluorescence at 535 nm (green) in HEK293 cells (AID 720680).
A short description of experiment [11]: qHTS assay to test for compound auto fluorescence at 460 nm (blue) in HEK293 cell free culture (AID 720681). A digest of the protocol:
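Blue fluorescence (Ex 405/Em 460 nm, triamterene-equivalent) was read immediately after pin transfer of compound or DMSO into medium (DMEM, 10% FBS) without cells.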

Experiment [12] in a line: qHTS assay to test for compound auto fluorescence at 535 nm (green) in HEK293 cell free culture (AID 720682). The procedure, abridged: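 Measurement is a direct plate read of green fluorescence (485 nm in, 535 nm out) after compound addition to serum-supplemented DMEM lacking cells, with fluorescein used to express intensities.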
Experiment [13] is described as follows: qHTS assay to test for compound auto fluorescence at 590 nm (red) in HEK293 cell free culture (AID 720683). The procedure, abridged:
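Red-channel autofluorescence of compounds in culture medium (DMEM, 10% FBS), no cells, measured at 540/590 nm. Rose Bengal sodium is the reference fluorophore for equivalence.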

Experiment [14] can be described thus: qHTS assay to test for compound auto fluorescence at 590 nm (red) in HepG2 cell free culture (AID 720684). The procedure, abridged:
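Steps: dispense MEM/10% FBS medium, no cells; pin compound or DMSO vehicle; read red channel, Ex/Em 540/590 nm. Output given as Rose Bengal sodium equivalents.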

Experiment [15] is described as follows: qHTS assay to test for compound auto fluorescence at 460 nm (blue) in HepG2 cell free culture (AID 720685). A digest of the protocol: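 Compound (23 nL) or DMSO pinned into cell-free MEM with 10% FBS; blue fluorescence read at 405/460 nm excitation/emission, expressed as auto-fluorescence equivalency to triamterene.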
The nature of experiment [16]: qHTS assay to test for compound auto fluorescence at 535 nm (green) in HepG2 cell free culture (AID 720686).
Experiment [17] in a line: qHTS assay to test for compound auto fluorescence at 460 nm (blue) in HepG2 cells (AID 720687). The procedure, abridged: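 Blue-channel autofluorescence (Ex/Em 405/460 nm, triamterene-equivalent) was measured after 1 hr compound exposure at 37 C, 5% CO2. Cells were HepG2, plated overnight at 37 C in MEM plus 10% FBS.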
A short description of experiment [18]: qHTS assay for small molecules that induce genotoxicity in human embryonic kidney cells expressing luciferase-tagged ATAD5 (AID 651632). Note: nearly all actives have a fitted effect of over 15% in size. The procedure, abridged: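 Genotoxicity read-out via ATAD5-luciferase: HEK293T cells, 16 hr compound incubation at 37C, Amplite detection.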
Experiment [19] addresses Glucocorticoid receptor (Homo sapiens) (UniProt P04150). The experiment is described as follows: qHTS assay to identify small molecule agonists of the glucocorticoid receptor (GR) signaling pathway (AID 720691; active = well fitted activation curve with a large enough effect in the signal ratio in the repeat runs, not every such curve was filed as active; the % refers to the signal ratio). The following applies: GR-bla HeLa, beta-lactamase reporter ratio, 18 h; activation: at 62.4 µM (top of the series) unless noted. A digest of the protocol: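 Beta-lactamase reporter activity, read as fluorescence intensity, was measured in GR-bla HeLa cells exposed to compounds for 18 h at 37 C and then loaded with LiveBLAzer B/G FRET substrate for 2 h at room temperature.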

Experiment [20] shares this target. As to the kind of experiment: qHTS assay to identify small molecule antagonists of the glucocorticoid receptor (GR) signaling pathway (AID 720692; active = well fitted inhibition curve with a large enough effect in the signal ratio in the repeat runs, not every such curve was filed as active; the % refers to the signal ratio). A digest of the protocol:
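Fluorescence from cleaved LiveBLAzer B/G FRET substrate reports GRE-driven beta-lactamase in HeLa cells; compounds are tested against 5 nM dexamethasone (final) over 18 h at 37 C, substrate incubation 2 h at room temperature.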
% is set by controls: 0 for no effect and ±100 for the full control effect.

Glucocorticoid receptor (Homo sapiens), sequence (P04150 whole entry, looked up): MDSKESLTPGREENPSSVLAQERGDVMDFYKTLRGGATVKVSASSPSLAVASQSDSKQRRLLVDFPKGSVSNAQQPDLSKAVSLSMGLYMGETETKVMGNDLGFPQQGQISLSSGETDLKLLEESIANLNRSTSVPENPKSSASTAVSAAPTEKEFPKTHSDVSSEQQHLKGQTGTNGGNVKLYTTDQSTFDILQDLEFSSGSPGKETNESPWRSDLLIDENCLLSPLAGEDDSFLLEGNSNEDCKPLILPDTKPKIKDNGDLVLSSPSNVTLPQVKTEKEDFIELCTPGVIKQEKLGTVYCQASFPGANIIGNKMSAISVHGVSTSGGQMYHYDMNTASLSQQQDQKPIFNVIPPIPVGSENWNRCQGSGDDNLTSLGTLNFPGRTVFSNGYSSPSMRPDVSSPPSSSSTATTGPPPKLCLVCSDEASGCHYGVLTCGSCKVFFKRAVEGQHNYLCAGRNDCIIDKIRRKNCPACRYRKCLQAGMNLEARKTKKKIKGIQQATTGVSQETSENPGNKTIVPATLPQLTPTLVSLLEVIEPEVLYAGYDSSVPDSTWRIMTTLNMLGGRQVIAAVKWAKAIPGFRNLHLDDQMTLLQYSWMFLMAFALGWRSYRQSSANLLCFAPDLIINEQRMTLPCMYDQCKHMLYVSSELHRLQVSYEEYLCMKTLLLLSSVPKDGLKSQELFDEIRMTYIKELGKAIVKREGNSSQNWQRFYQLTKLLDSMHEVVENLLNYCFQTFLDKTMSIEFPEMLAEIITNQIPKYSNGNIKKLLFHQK

As to `CCn1cc(C(=O)O)c(=O)c2cnc(N3CCNCC3)nc21`, the Potency entry in experiment [1], in experiment [2], in experiment [3], in experiment [4] and in experiment [5] was “inactive” each time. The fluorescence, relative to Rose Bengal in experiment [6] was 0.305% [at 18.6 µM]. For the same compound, the fluorescence, % of fluorescein control was -0.0874% [at 18.6 µM] in [7] and 0.152% [at 18.6 µM] in [16]. The fluorescence, % of triamterene in [8] was -0.0251% [at 18.6 µM]. The fluorescence, % of fluorescent control was -0.324% [at 18.6 µM] in experiment [9]; 6.27% [at 18.6 µM] in [11]; -0.371% [at 18.6 µM] in [13]; 0.0041% [at 18.6 µM] in experiment [15]; -0.128% [at 18.6 µM] in experiment [17]. In addition, the fluorescence, % of fluorescein in experiment [10] is 0.0376% [at 18.6 µM]. For the same compound, the activity change in experiment [12] is 0.0637% [at 18.6 µM]. The fluorescence, % of Rose Bengal in experiment [14] is -0.185% [at 18.6 µM].
Turning to `O=C(O)c1ccc(-n2nc(-c3ccccc3O)nc2-c2ccccc2O)cc1`, the Potency result in experiment [18], in experiment [4], in experiment [6], in [7], in experiment [9] and in [13] was “inactive” throughout. Besides, the Potency entry in [14] and in [16] was “inactive” each time. Moreover, in [2], the Potency is 13.3 µM (active). In addition, the call in experiment [8], in experiment [10], in experiment [11], in experiment [12] and in [17] was inactive.
In the case of `c1cc(CCCc2ccncc2)ccn1`, the Potency result in [18], in experiment [2], in experiment [3], in experiment [4], in experiment [7] and in [9] was “inactive” each time. Further, the Potency entry in experiment [13], in experiment [14], in [16] and in experiment [19] was “inactive” throughout. Further, the outcome in experiment [8], in experiment [10], in [11], in experiment [12], in [15] and in experiment [17] was inactive.
As for `CC1CCC(=O)C1=O` (configuration not stated), the Potency result in [18], in experiment [3], in [4], in [5], in experiment [6] and in experiment [7] was “inactive” throughout. The Potency entry in [9], in [13], in [14], in experiment [16] and in experiment [19] was “inactive” each time. The outcome in experiment [8], in experiment [10], in experiment [11], in experiment [12], in experiment [15] and in experiment [17] was inactive.
`CN(C)CCN(Cc1ccccc1)c1ccccn1`: the Potency result in experiment [18], in [2], in experiment [3], in experiment [4], in experiment [6] and in experiment [7] was “inactive” throughout. Further, the Potency result in [13], in experiment [14], in experiment [16], in [19] and in experiment [20] was “inactive” each time. Besides, the compound was classed as inactive in experiment [8], in experiment [10], in [11], in experiment [12], in experiment [15] and in experiment [17].
`COc1ccc(C(=O)Nc2nc3ccccc3c(NCc3ccccc3)c2C#N)cc1`: the Potency result in experiment [18], in experiment [2], in [3], in experiment [6], in experiment [7] and in experiment [9] was “inactive” each time. The Potency entry in experiment [13], in [14] and in experiment [16] was “inactive” throughout. Besides, in experiment [5], the Potency was 5.45 µM (active). In addition, the call in [8], in experiment [10], in experiment [11], in experiment [12] and in experiment [17] was inactive.
Turning to `COc1ccnc(CS(=O)c2nc3ccc(OC(F)F)cc3[nH]2)c1OC` (configuration not stated), the Potency entry in experiment [18], in experiment [2], in experiment [3], in experiment [4], in experiment [7] and in [9] was “inactive” each time. Besides, the Potency result in experiment [13], in [14], in experiment [16] and in experiment [19] was “inactive” throughout. The compound was called inactive in experiment [8], in experiment [10], in experiment [11], in [12], in experiment [15] and in [17].
